Data on ten compounds can be found in PubChem BioAssay (Tox21).

Inconclusive results are not listed. Active and inactive are the calls of the source. Unless noted, calls follow the shape of the dose curve; as a rule, active = well fitted curve in the direction sought with a large enough effect in the repeat runs; inconclusive = weak or mixed curves; inactive = no such curve, though single readings can be large; an effect the other way counts as inactive or inconclusive.

Assay [1] can be described thus: qHTS assay to identify small molecule antagonists of the thyroid receptor (TR) signaling pathway - cell viability counter screen (AID 743064). Also: nearly all actives have a fitted effect of over 50% in size. Also: potency is read from the fitted curve at half-maximal effect. The method, boiled down:
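Rat GH3 pituitary tumor cells stably expressing two TR response elements driving luciferase were plated, rested 4 h, then dosed with library compounds and T3 (1 nM final). After 23.5 h at 37 °C, CellTiter-Fluor was added for 30 min and fluorescence recorded.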
In general terms: qHTS replaces the single test concentration by a dilution series.

For assay [2], the target named is Estrogen receptor (Homo sapiens) (UniProt P03372). Nature of the assay: qHTS assay to identify small molecule antagonists of the estrogen receptor alpha (ER-alpha) signaling pathway (AID 743069; active = well fitted curve in the direction sought with a large enough effect in the signal ratio in the repeat runs, not every such curve was filed as active; the % refers to the signal ratio). Put shortly:
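HEK293 cells stably carrying an ER-alpha-UAS-bla beta-lactamase reporter were pre-cultured overnight in 2% charcoal-stripped FBS medium. Test compounds in DMSO were added together with 17beta-estradiol for 18 hr at 37C. Read-out was fluorescence after 2 hr with LiveBLAzer B/G FRET substrate at room temperature.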

The nature of assay [3]: qHTS assay to identify small molecule antagonists of the estrogen receptor alpha (ER-alpha) signaling pathway - cell viability counter screen (AID 743074; calls by dose curve; also: nearly all actives have a fitted effect of over 45% in size).
Assay [4] concerns the target Estrogen receptor (Homo sapiens) (UniProt P03372). Briefly: qHTS assay to identify small molecule agonists of the estrogen receptor alpha (ER-alpha) signaling pathway (AID 743075; calls by dose curve).
Assay [5] has the same target. Briefly: qHTS assay to identify small molecule agonists of the estrogen receptor alpha (ER-alpha) signaling pathway using the BG1 cell line (AID 743079). Also: nearly all actives have a fitted effect of over 20% in size.
Assay [6] is described as follows: qHTS assay to identify small molecule antagonists of the estrogen receptor alpha (ER-alpha) signaling pathway using the BG1 cell line - cell viability counter screen (AID 743081).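 Also: compound given together with 17beta-estradiol as the ER stimulus; series mostly up to about 70 µM; nearly all actives have a fitted effect of over 45% in size.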
Assay [7] concerns the target Aromatase (Homo sapiens) (UniProt P11511). Nature of the assay: qHTS assay to identify aromatase inhibitors (AID 743083). Also: nearly all actives have a fitted effect of over 55% in size. Also: potency is read from the fitted curve at half-maximal effect.
Assay [8] is described as follows: qHTS assay to identify aromatase inhibitors - cell viability counter screen (AID 743084).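 Also: cells stimulated with testosterone during compound exposure; nearly all actives have a fitted effect of over 55% in size.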 Also: potency is read from the fitted curve at half-maximal effect.
The target in assay [9] is Aryl hydrocarbon receptor (Homo sapiens) (UniProt P35869). Briefly: qHTS assay to identify small molecule that activate the aryl hydrocarbon receptor (AhR) signaling pathway (AID 743085). Also: nearly all actives have a fitted effect of over 15% in size. Also: potency is read from the fitted curve at half-maximal effect.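 As to activation: HG2L7.5c1 human HepG2 liver cells with stably integrated DRE-driven firefly reporter; series mostly up to about 70 µM.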 Put shortly: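 Compounds were tested in HepG2 hepatocellular carcinoma cells harbouring a stably integrated luciferase gene under control of 20 DREs. Increased reporter signal after 24 h treatment at 37C was taken as AhR activation.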
Sequence of Aryl hydrocarbon receptor (Homo sapiens) (P35869 whole entry, looked up): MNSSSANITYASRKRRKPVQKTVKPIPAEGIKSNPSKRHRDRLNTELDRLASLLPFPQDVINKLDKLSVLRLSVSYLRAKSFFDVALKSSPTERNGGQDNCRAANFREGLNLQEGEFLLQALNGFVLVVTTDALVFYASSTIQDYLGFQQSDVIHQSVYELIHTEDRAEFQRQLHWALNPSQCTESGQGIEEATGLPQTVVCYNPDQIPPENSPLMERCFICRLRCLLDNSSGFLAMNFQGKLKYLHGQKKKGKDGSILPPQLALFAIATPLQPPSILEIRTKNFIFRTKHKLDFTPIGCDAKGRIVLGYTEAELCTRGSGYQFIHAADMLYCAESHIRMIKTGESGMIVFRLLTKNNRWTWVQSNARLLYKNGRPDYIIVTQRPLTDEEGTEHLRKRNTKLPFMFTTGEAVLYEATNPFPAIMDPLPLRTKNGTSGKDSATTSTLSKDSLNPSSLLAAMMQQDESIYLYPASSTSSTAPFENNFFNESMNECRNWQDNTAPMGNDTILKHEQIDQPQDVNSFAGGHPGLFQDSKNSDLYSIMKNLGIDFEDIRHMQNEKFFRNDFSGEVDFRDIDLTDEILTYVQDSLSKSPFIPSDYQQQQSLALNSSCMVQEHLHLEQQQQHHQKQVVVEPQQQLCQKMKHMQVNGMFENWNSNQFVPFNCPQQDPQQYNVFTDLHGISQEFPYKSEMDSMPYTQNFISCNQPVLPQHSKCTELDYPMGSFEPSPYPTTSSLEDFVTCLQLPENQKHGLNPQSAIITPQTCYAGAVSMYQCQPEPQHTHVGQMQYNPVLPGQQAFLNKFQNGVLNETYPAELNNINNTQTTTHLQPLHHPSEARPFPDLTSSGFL

Assay [10] is described as follows: qHTS assay to identify small molecule that activate the aryl hydrocarbon receptor (AhR) signaling pathway - cell viability counter screen (AID 743086). Also: nearly all actives have a fitted effect of over 45% in size. Also: potency is read from the fitted curve at half-maximal effect. Put shortly:
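HepG2-AhR-luc (HG2L7.5c1) cells, 4000/well, were preincubated 5 h at 37C, exposed to compound in qHTS format for 24 hr at 37C, then given CellTiter-Fluor for 30 min; viability was read as fluorescence in the reporter wells.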

Assay [11] deals with Peroxisome proliferator-activated receptor gamma (Homo sapiens) (UniProt P37231). Briefly: qHTS assay to identify small molecule agonists of the peroxisome proliferator-activated receptor gamma (PPARg) signaling pathway (AID 743094; active = well fitted activation curve with a large enough effect in the signal ratio in the repeat runs, not every such curve was filed as active; the % refers to the signal ratio). The method, boiled down:
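GeneBLAzer PPARg UAS-bla HEK293H cells were plated, rested 5 h, then exposed to compounds for 17 h at 37C. Beta-lactamase activity was read by LiveBLAzer B/G FRET substrate fluorescence after 1 h at room temperature.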

Assay [12] can be described thus: qHTS assay to identify small molecule antagonists of the peroxisome proliferator-activated receptor gamma (PPARg) signaling pathway - cell viability counter screen (AID 743194). Also: nearly all actives have a fitted effect of over 55% in size. Put shortly:
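PPARg-UAS-bla HEK293H cells were plated, rested 5 h at 37 C, then treated with compounds plus rosiglitazone (50 nM final) for 17 h at 37 C; viability was then read by CellTiter-Glo luminescence after 30 min at room temperature.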

Assay [13] is described as follows: qHTS assay for small molecule agonists of the antioxidant response element (ARE) signaling pathway (AID 743202; active = well fitted activation curve with a large enough effect in the signal ratio in the repeat runs, not every such curve was filed as active; the % refers to the signal ratio; also: potency is read from the fitted curve at half-maximal effect). The method, boiled down:
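Read-out: LiveBLAzer B/G FRET substrate fluorescence after 2 h at room temperature, following 16 h compound treatment at 37 C of HepG2 cells carrying an ARE-driven beta-lactamase reporter.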

A short description of assay [14]: qHTS assay for small molecule agonists of the antioxidant response element (ARE) signaling pathway - cell viability counter screen (AID 743203; calls by dose curve; also: nearly all actives have a fitted effect of over 55% in size). Put shortly: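 ARE-bla HepG2 cells were plated, rested 5 h at 37C/5% CO2, then exposed to compounds in DMSO for 16 h. Viability was read as CellTiter-Glo luminescence after 30 min at room temperature, in the same wells as the ARE screen.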

A short description of assay [15]: qHTS assay for small molecule activators of the heat shock response signaling pathway - cell viability counter screen (AID 743209). Also: nearly all actives have a fitted effect of over 50% in size. The method, boiled down:
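HSE-bla HeLa cells plated overnight, then exposed to Tox21 compounds (23 nL in DMSO) for 5 h at 37 C. After the bla reporter read, CellTiter-Glo was added in the same wells and luminescence read after 30 min at room temperature.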

Assay [16] can be described thus: qHTS assay for small molecule activators of the heat shock response signaling pathway (AID 743210; active = well fitted activation curve with a large enough effect in the signal ratio in the repeat runs, with a control signal flat, not every such curve was filed as active; the % refers to the signal ratio; also: series mostly up to about 63 µM). The method, boiled down: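 HSE-bla HeLa cells (beta-lactamase reporter under heat shock response elements) were exposed to compounds for 5 h at 37 C, then loaded with LiveBLAzer B/G FRET substrate for 2.5 h at room temperature before fluorescence reading.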
A short description of assay [17]: qHTS assay to identify small molecule antagonists of the thyroid receptor (TR) signaling pathway (AID 743065). Also: nearly all actives have a fitted effect of over 55% in size. Also: potency is read from the fitted curve at half-maximal effect. The method, boiled down:
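GH3.TRE-Luc rat pituitary cells carrying two TR response elements driving luciferase were plated for 4 h, given compound plus 1 nM T3 (final), and incubated 23.5 h at 37 C. ONE-Glo luminescence measured reporter inhibition; CellTiter-Fluor fluorescence tracked cytotoxicity.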

The subject of assay [18] is thyroid hormone receptor (rat, GH3 cells). Nature of the assay: qHTS assay to identify small molecule agonists of the thyroid receptor (TR) signaling pathway (AID 743066; calls by dose curve).
The target of assay [19] is Peroxisome proliferator-activated receptor gamma (Homo sapiens) (UniProt P37231). Briefly: qHTS assay to identify small molecule antagonists of the peroxisome proliferator-activated receptor gamma (PPARg) signaling pathway (AID 743191; calls by dose curve; also: series mostly up to about 63 µM; nearly all actives have a fitted effect of over 30% in size). The method, boiled down:
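GeneBLAzer PPARg UAS-bla HEK293H cells carrying a UAS-driven beta-lactamase reporter were plated at 3000 cells/well, preincubated 5 h at 37C, then given compound for 17 h at 37C; LiveBLAzer B/G FRET substrate was read after 1 h at room temperature.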

The nature of assay [20]: qHTS assay to identify small molecule antagonists of the estrogen receptor alpha (ER-alpha) signaling pathway using the BG1 cell line (AID 743080; calls by dose curve;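 also: BG1 cells stimulated with 17beta-estradiol alongside compound; series mostly up to about 70 µM; nearly all actives have a fitted effect of over 25% in size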). Put shortly: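 Endogenous full-length ER-alpha in BG1-Luc-4E2 cells drives a stably integrated 4×ERE luciferase gene; compounds were tested against 17beta-estradiol over 21.5 h, with luminescence and multiplexed viability fluorescence recorded.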

Sequence of Peroxisome proliferator-activated receptor gamma (Homo sapiens) (P37231 whole entry, looked up): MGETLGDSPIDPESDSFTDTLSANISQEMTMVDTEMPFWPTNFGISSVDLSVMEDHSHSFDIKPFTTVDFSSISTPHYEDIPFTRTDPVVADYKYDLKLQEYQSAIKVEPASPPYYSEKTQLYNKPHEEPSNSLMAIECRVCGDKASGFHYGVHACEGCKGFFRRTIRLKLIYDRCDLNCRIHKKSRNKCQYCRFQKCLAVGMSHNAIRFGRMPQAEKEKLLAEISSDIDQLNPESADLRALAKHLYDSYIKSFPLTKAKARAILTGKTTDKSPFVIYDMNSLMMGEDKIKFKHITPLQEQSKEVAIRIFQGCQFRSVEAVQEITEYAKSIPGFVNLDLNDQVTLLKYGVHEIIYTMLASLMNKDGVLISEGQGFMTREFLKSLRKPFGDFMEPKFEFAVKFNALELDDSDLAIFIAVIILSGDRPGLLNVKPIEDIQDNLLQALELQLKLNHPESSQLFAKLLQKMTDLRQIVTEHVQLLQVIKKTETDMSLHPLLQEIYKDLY
Sequence of Aromatase (Homo sapiens) (P11511 whole entry, looked up): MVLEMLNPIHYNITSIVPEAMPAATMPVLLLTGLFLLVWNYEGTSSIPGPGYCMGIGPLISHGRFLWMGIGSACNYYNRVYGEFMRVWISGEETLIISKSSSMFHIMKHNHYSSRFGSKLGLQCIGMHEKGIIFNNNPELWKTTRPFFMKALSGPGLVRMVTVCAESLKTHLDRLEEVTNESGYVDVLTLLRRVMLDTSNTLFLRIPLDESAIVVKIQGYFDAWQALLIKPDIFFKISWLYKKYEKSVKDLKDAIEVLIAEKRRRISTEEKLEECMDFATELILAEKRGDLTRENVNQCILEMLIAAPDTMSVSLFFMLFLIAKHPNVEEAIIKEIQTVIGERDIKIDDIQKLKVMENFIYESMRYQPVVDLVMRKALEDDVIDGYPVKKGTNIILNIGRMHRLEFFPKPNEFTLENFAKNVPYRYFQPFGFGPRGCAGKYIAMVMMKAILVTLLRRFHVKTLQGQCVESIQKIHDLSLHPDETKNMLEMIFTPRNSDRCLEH
Sequence of Estrogen receptor (Homo sapiens) (P03372 whole entry, looked up): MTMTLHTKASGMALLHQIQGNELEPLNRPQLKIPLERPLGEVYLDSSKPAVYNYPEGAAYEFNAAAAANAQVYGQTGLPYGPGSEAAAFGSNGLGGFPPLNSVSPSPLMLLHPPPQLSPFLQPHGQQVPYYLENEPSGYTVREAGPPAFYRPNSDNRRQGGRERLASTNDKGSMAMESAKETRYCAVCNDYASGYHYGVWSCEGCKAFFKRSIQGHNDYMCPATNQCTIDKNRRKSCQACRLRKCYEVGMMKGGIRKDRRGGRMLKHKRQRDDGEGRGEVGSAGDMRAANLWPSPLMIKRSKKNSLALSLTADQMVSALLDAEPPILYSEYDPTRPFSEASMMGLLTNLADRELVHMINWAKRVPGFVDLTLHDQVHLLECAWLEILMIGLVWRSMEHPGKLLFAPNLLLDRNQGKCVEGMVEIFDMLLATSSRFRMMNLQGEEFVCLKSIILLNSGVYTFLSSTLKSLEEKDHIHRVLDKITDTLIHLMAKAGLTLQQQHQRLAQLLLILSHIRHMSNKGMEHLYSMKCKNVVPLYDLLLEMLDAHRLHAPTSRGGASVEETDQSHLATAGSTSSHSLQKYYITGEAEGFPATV

As to `Cc1cc(O)ccc1N`, the Potency in assay [1] was 30.8 µM (active); in assay [7], 54.8 µM (active); in assay [8] it was 54.8 µM (active); in assay [9], 61.4 µM (active); in assay [13], 21.8 µM (active). Besides, the Potency entry in [2], in assay [4], in [5], in [6], in assay [10] and in assay [11] was “inactive” in each case. Further, the Potency result in assay [12], in assay [14] and in assay [15] was “inactive” each time. Also, in [3], the call was inactive.

With `Cc1cccc(OCCOc2cccc(C)c2)c1`, the Potency entry in assay [1], in assay [2], in assay [4], in assay [6], in assay [7] and in [8] was “inactive” in each case. Besides, the Potency entry in [10], in assay [11], in assay [12], in assay [13], in [14] and in assay [15] was “inactive” throughout. Moreover, the call in [3] and in assay [16] was inactive.

Consider `c1ccc(OCc2ccc(CCCN3CCOCC3)cc2)cc1`, for which the Potency in assay [17] was 21.1 µM (active). Further, the Potency entry in assay [18], in [2], in assay [4], in assay [5], in assay [6] and in [7] was “inactive” throughout. Moreover, the Potency result in [8], in [10], in assay [11], in assay [19], in assay [12] and in assay [14] was “inactive” in each case. Further, the Potency entry in [15] is “inactive”. Besides, the call in assay [3] and in assay [16] was inactive.

With `O=C(CCN1CCN2CCCC2C1)N1c2ccccc2Sc2ccc(Cl)cc21` (configuration not stated), the Potency is 21.1 µM (active) in assay [1] and 23.7 µM (active) in [10]. Besides, the Potency result in [2], in assay [4], in assay [5], in assay [20], in assay [7] and in assay [8] was “inactive” each time. Further, the Potency result in assay [11], in [12], in assay [14] and in assay [15] was “inactive” throughout. The result in assay [3] and in [16] was inactive.

Turning to `O=C(/C=C/c1ccc(O)c(O)c1)O[C@@H]1C[C@](O)(C(=O)O)C[C@@H](O)[C@H]1O`, the Potency entry in [1], in assay [18], in assay [6], in assay [10], in assay [12] and in assay [14] was “inactive” each time. Moreover, the Potency entry in assay [15] was “inactive”. The compound was called inactive in assay [3] and in [16].

As for `CCN(CC)CCOC(=O)C1(c2ccccc2)CCCC1`, the Potency entry in [17], in assay [18], in [2], in assay [4], in [5] and in [20] was “inactive” in each case. The Potency result in [6], in assay [7], in [8], in assay [10], in assay [11] and in [13] was “inactive” in each case. The Potency result in assay [14] and in assay [15] was “inactive” in each case. Further, the result in [3] and in assay [16] was inactive.

On to `CCCC(C)C`, for which the Potency result in assay [1], in [2], in assay [4], in assay [5], in assay [20] and in assay [6] was “inactive” in each case. In addition, the Potency result in [7], in assay [9], in assay [10], in assay [11], in assay [12] and in [13] was “inactive” in each case. Also, the Potency result in assay [14] was “inactive”. Further, the compound was called inactive in [3] and in [16].

As for `CC(=O)OC/C=C/c1ccccc1`, the Potency result in assay [17], in assay [18], in assay [6], in assay [7], in [8] and in assay [9] was “inactive” each time. For the same compound, the Potency result in assay [10], in [11], in assay [19], in assay [12], in assay [13] and in [14] was “inactive” in each case. Besides, in assay [15], the Potency entry is “inactive”. The result in [3] and in assay [16] was inactive.

Turning to `COc1ccc([C@@H]2Sc3ccccc3N(CCN(C)C)C(=O)[C@@H]2OC(C)=O)cc1`, the Potency in [1] was 23.7 µM (active). Further, the Potency entry in [10], in assay [12], in assay [13], in [14] and in assay [15] was “inactive” throughout. In assay [16], the compound was classed as inactive.

Turning to `CC(=O)OCCc1ccccc1`, the Potency result in assay [17], in assay [18], in assay [2], in assay [4], in [5] and in assay [20] was “inactive” each time. Moreover, the Potency entry in [6], in [7], in [8], in assay [9], in assay [10] and in [11] was “inactive” throughout. Further, the Potency entry in assay [13] and in assay [14] was “inactive” in each case. Besides, the result in assay [3] and in assay [16] was inactive.
